# Test results published in PubChem BioAssay AID1159580 (chemical genetic matrix, 2015).
# Out of some 5,500 compounds screened, about 2,000 (36%) were called active. Roughly 18% stayed inconclusive and do not appear here. The list shows a part of the results. Unmarked numbers belong to inactive results. Cut-off read from the data, not from the text of the source: active = normalized growth mostly below about 0.91 (no sharp cut-off); inconclusive = no clear call, values can overlap the other calls; inactive = mostly above about 0.92.
# Test: chemical genetic growth profiling, strain panel (AID 1159580);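 note: tested at 20 µM; growth read once vehicle control cultures reached saturation at 30 °C; 1 = growth at the plate median or of vehicle wells; lower values mean less growth of the strain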
# Details: S. cerevisiae deletion strains, growth OD
# [1] = locus YDL101C, strain DUN1, stronger effect = lower value
# [2] = locus YHR030C, strain SLT2, stronger effect = lower value
compound,measurement,setting,value
Cc1csc2ncnc(N/N=C\c3ccccc3Cl)c12,normalized growth,"locus YAR019C, strain CDC15, stronger effect = lower value",0.959
same,normalized growth,"locus YBL105C, strain PKC1, stronger effect = lower value",0.96
same,normalized growth,"locus YBR135W, strain CKS1, stronger effect = lower value",0.968
same,normalized growth,"locus YBR136W, strain MEC1, stronger effect = lower value",0.962
same,normalized growth,"locus YBR160W, strain CDC28, stronger effect = lower value",0.954
same,normalized growth,"locus YDL017W, strain CDC7, stronger effect = lower value",0.97
same,normalized growth,"locus YDL028C, strain MPS1, stronger effect = lower value",0.968
same,normalized growth,[1],0.967
same,normalized growth,"locus YDL108W, strain KIN28, stronger effect = lower value",0.962
same,normalized growth,"locus YDL132W, strain cdc53, stronger effect = lower value",0.958
same,normalized growth,"locus YDL214C, strain PRR2, stronger effect = lower value",0.961
same,normalized growth,"locus YDR052C, strain DBF4, stronger effect = lower value",0.977
same,normalized growth,"locus YDR054C, strain cdc34, stronger effect = lower value",0.952
same,normalized growth,"locus YDR226W, strain ADK1, stronger effect = lower value",0.969
same,normalized growth,"locus YDR477W, strain SNF1, stronger effect = lower value",0.958
same,normalized growth,"locus YER123W, strain YCK3, stronger effect = lower value",0.931
same,normalized growth,"locus YER133W, strain GLC7, stronger effect = lower value",0.967
same,normalized growth,"locus YFL009W, strain cdc4, stronger effect = lower value",0.958
same,normalized growth,"locus YFL029C, strain CAK1, stronger effect = lower value",0.956
same,normalized growth,"locus YFR003C, strain YPI1, stronger effect = lower value",0.96
same,normalized growth,"locus YFR019W, strain FAB1, stronger effect = lower value",0.979
same,normalized growth,"locus YFR028C, strain CDC14, stronger effect = lower value",0.955
same,normalized growth,"locus YGR040W, strain KSS1, stronger effect = lower value",0.942
same,normalized growth,"locus YGR052W, strain FMP48, stronger effect = lower value",1.03
same,normalized growth,"locus YGR092W, strain DBF2, stronger effect = lower value",0.917
same,normalized growth,[2],1.01
same,normalized growth,"locus YHR079C, strain IRE1, stronger effect = lower value",0.997
same,normalized growth,"locus YHR082C, strain KSP1, stronger effect = lower value",1.05
same,normalized growth,"locus YHR205W, strain SCH9, stronger effect = lower value",0.968
same,normalized growth,"locus YIL147C, strain SLN1, stronger effect = lower value",0.968
same,normalized growth,"locus YJL095W, strain BCK1, stronger effect = lower value",0.994
same,normalized growth,"locus YJL128C, strain PBS2, stronger effect = lower value",0.946
same,normalized growth,"locus YJL157C, strain FAR1, stronger effect = lower value",0.947
same,normalized growth,"locus YJR016C, strain ILV3, stronger effect = lower value",0.956
same,normalized growth,"locus YJR066W, strain TOR1 (second series), stronger effect = lower value",0.918
same,normalized growth,"locus YJR066W, strain TOR1, stronger effect = lower value",1.05
same,normalized growth,"locus YKL048C, strain ELM1, stronger effect = lower value",0.976
same,normalized growth,"locus YKL067W, strain YNK1, stronger effect = lower value",0.947
same,normalized growth,"locus YKL101W, strain HSL1, stronger effect = lower value",0.951
same,normalized growth,"locus YKL193C, strain SDS22, stronger effect = lower value",0.957
same,normalized growth,"locus YKL203C, strain TOR2, stronger effect = lower value",1
same,normalized growth,"locus YLR113W, strain HOG1, stronger effect = lower value",0.882
same,normalized growth,"locus YLR133W, strain CKI1, stronger effect = lower value",0.951
same,normalized growth,"locus YLR403W, strain SFP1, stronger effect = lower value",0.931
same,normalized growth,"locus YML070W, strain DAK1, stronger effect = lower value",0.935
same,normalized growth,"locus YMR001C, strain CDC5, stronger effect = lower value",0.957
same,normalized growth,"locus YMR205C, strain PFK2 (second series), stronger effect = lower value",0.973
same,normalized growth,"locus YMR277W, strain FCP1, stronger effect = lower value",0.966
same,normalized growth,"locus YNL006W, strain LST8, stronger effect = lower value",0.973
same,normalized growth,"locus YNL020C, strain ARK1, stronger effect = lower value",0.958
same,normalized growth,"locus YNL161W, strain CBK1, stronger effect = lower value",0.956
same,normalized growth,"locus YNL183C, strain NPR1, stronger effect = lower value",1.02
same,normalized growth,"locus YNL207W, strain RIO2, stronger effect = lower value",0.965
same,normalized growth,"locus YNL222W, strain SSU72, stronger effect = lower value",0.961
same,normalized growth,"locus YNL307C, strain MCK1 (second series), stronger effect = lower value",0.962
same,normalized growth,"locus YOL078W, strain AVO1, stronger effect = lower value",0.957
same,normalized growth,"locus YOL136C, strain PFK27, stronger effect = lower value",0.942
same,normalized growth,"locus YOR061W, strain CKA2, stronger effect = lower value",0.973
same,normalized growth,"locus YOR119C, strain RIO1, stronger effect = lower value",1.01
same,normalized growth,"locus YOR231W, strain MKK1, stronger effect = lower value",0.927
same,normalized growth,"locus YOR329C, strain SCD5, stronger effect = lower value",0.96
same,normalized growth,"locus YPL031C, strain PHO85, stronger effect = lower value",0.959
same,normalized growth,"locus YPL153C, strain RAD53, stronger effect = lower value",0.944
same,normalized growth,"locus YPL204W, strain HRR25, stronger effect = lower value",0.936
same,normalized growth,"locus YPL209C, strain IPL1, stronger effect = lower value",0.949
same,normalized growth,"locus YPL256C, strain CLN2, stronger effect = lower value",0.901
same,normalized growth,"locus YPR025C, strain CCL1, stronger effect = lower value",0.968
same,normalized growth,"locus YPR106W, strain ISR1, stronger effect = lower value",0.955
same,normalized growth,"locus YPR111W, strain DBF20, stronger effect = lower value",0.943
same,normalized growth,"strain NNK1, stronger effect = lower value",0.959
same,normalized growth,"strain TSCII, stronger effect = lower value",0.957
O=C(N/N=C\c1ccccc1Cl)N/N=C\c1ccccc1Cl,normalized growth,"locus YAL013W, strain DEP1, stronger effect = lower value",0.898 (active)
same,normalized growth,"locus YBR229C, strain ROT2, stronger effect = lower value",0.989
same,normalized growth,"locus YCL061C, strain MRC1, stronger effect = lower value",1
same,normalized growth,[1],0.992
same,normalized growth,"locus YDR150W, strain NUM1, stronger effect = lower value",0.88
same,normalized growth,"locus YEL061C, strain CIN8, stronger effect = lower value",0.834 (active)
same,normalized growth,"locus YGR078C, strain PAC10, stronger effect = lower value",1
same,normalized growth,[2],0.363 (active)
same,normalized growth,"locus YHR087W, strain rtc3, stronger effect = lower value",0.989
same,normalized growth,"locus YJL187C, strain SWE1, stronger effect = lower value",0.987
same,normalized growth,"locus YJR043C, strain POL32, stronger effect = lower value",0.945
same,normalized growth,"locus YJR075W, strain HOC1, stronger effect = lower value",0.988
same,normalized growth,"locus YLR039C, strain RIC1, stronger effect = lower value",0.753 (active)
same,normalized growth,"locus YLR058C, strain SHM2 (second series), stronger effect = lower value",1
same,normalized growth,"locus YLR085C, strain ARP6, stronger effect = lower value",0.458 (active)
same,normalized growth,"locus YLR262C, strain YPT6, stronger effect = lower value",0.871
same,normalized growth,"locus YML094W, strain GIM5, stronger effect = lower value",0.773 (active)
same,normalized growth,"locus YMR219W, strain ESC1, stronger effect = lower value",1
same,normalized growth,"locus YMR263W, strain SAP30, stronger effect = lower value",0.909 (active)
same,normalized growth,"locus YNL128W, strain TEP1, stronger effect = lower value",0.976
same,normalized growth,"locus YNL153C, strain GIM3, stronger effect = lower value",0.996
same,normalized growth,"locus YNL298W, strain CLA4 (second series), stronger effect = lower value",0.588 (active)
same,normalized growth,"locus YNL322C, strain KRE1, stronger effect = lower value",0.977
same,normalized growth,"locus YNR030W, strain Alg12, stronger effect = lower value",0.69 (active)
same,normalized growth,"locus YOL006C, strain TOP1, stronger effect = lower value",0.769
same,normalized growth,"locus YPL055C, strain LGE1, stronger effect = lower value",0.765 (active)
same,normalized growth,"locus YPL241C, strain CIN2, stronger effect = lower value",0.707 (active)
same,normalized growth,"locus YPR135W, strain CTF4, stronger effect = lower value",0.553 (active)
